About 83,000 compounds went through this panel and 20% of them were active in at least one assay; those are over-represented in the sample as a whole.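 Compound tested at a single concentration for 48 hours in 96-well plates; a percent growth value below 10 was scored as active.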 A number with no mark means an inactive call. Calls of active or inactive are those of the source.

Test systems include NCI-H23 lung; NCI-H226 lung; NCI-H322M lung; HOP-62 NSCLC; NCI-H460 lung; HOP-92 NSCLC; NCI-H522 lung; A549/ATCC NSCLC; 786-0 renal; COLO 205 colon.
Common to all, as to test: NCI-60 one-dose screen, 48 h (100 = growth as untreated, 0 = no growth, -100 = all killed)
Holding throughout (settings): 10 µM unless noted

For `COc1cc(Nc2cc(C)nc(N3CCN(c4ccnc5cc(Cl)ccc45)CC3)n2)cc(OC)c1`, the growth was 9.55% (active) with NCI-H23 lung; 22.9% in the assay on NCI-H226 lung; 8.83% (active) in the assay with NCI-H322M lung; 10.1% with HOP-62 NSCLC; 2.55% (active) in the assay with NCI-H460 lung; 5.3% (active) with HOP-92 NSCLC. The growth was 9% (active) in the assay on NCI-H522 lung, 4.7% (active) with A549/ATCC NSCLC, -13.1% (active) in the assay on 786-0 renal and -24.4% (active) with COLO 205 colon.

Regarding `COc1cc(C(=O)Oc2ccccc2OC(=O)c2cc(OC)c(OC)c(OC)c2)cc(OC)c1OC`, the growth with NCI-H23 lung was 86.8%; in the assay with NCI-H226 lung, 107%; in the assay with NCI-H322M lung, 108%; in the assay on HOP-62 NSCLC, 88.1%; with NCI-H460 lung, 114%; with HOP-92 NSCLC, 83.4%. Also, the growth with NCI-H522 lung is 89.6%; in the assay with A549/ATCC NSCLC, 85.3%; with 786-0 renal, 118%; in the assay on COLO 205 colon, 103%.

As for `O=C(COc1cccc(/C=C2\CSc3ccccc3C2=O)c1)Nc1nccs1`, the growth with NCI-H23 lung was 19.7%; in the assay on NCI-H226 lung, 104%; in the assay on NCI-H322M lung, 98.7%; with HOP-62 NSCLC, 88.1%; in the assay on NCI-H460 lung, 91.5%; with HOP-92 NSCLC, -52% (active). Moreover, the growth in the assay on NCI-H522 lung is -60.3% (active); in the assay on A549/ATCC NSCLC, 95.1%; with 786-0 renal, 101%; in the assay on COLO 205 colon, 113%.

Regarding `COc1ccc(/C=C\c2cc(OC)c(OC)c(OC)c2)cc1OC(=O)c1cccc(Cn2cc(CCOC(=O)[C@H](N)Cc3cn(C)c4ccccc34)nn2)c1`, the growth in the assay with NCI-H23 lung is 29.6%; in the assay on NCI-H226 lung, 19.8%; with NCI-H322M lung, 50.1%; in the assay with HOP-62 NSCLC, 44.3%; with NCI-H460 lung, 1.11% (active); in the assay with HOP-92 NSCLC it was 61.6%. Further, the growth is 18.9% in the assay with NCI-H522 lung, 19.7% in the assay on A549/ATCC NSCLC, 15.7% in the assay on 786-0 renal and -54.5% (active) in the assay with COLO 205 colon.

As to `CN(C)[C@@H]1C(=O)C(C(=O)NCc2nc3[nH]cnc(=S)c3[nH]2)=C(O)[C@@]2(O)C(=O)C3=C(O)c4c(O)cccc4[C@@](C)(O)[C@H]3C[C@@H]12`, the growth with NCI-H23 lung was 58.7%; in the assay with NCI-H226 lung, 49.5%; in the assay on NCI-H322M lung, 37.9%; with HOP-62 NSCLC it was 18.4%; in the assay with NCI-H460 lung, 63.8%; in the assay with HOP-92 NSCLC it was 25.2%. Moreover, the growth in the assay with NCI-H522 lung is 33.3%; in the assay with A549/ATCC NSCLC, 101%; with 786-0 renal, 19.6%; with COLO 205 colon it was 88%.

Turning to `COc1ccc(C(=O)COc2cccc(/C=C3\CSc4ccccc4C3=O)c2)cc1`, the growth is 12.9% with NCI-H23 lung; 79.9% with NCI-H226 lung; 62.4% in the assay on NCI-H322M lung; 86.9% in the assay on HOP-62 NSCLC; 72.6% in the assay with NCI-H460 lung; 60.4% in the assay on HOP-92 NSCLC. In addition, the growth in the assay with NCI-H522 lung was -63.1% (active); in the assay with A549/ATCC NSCLC, 87.4%; in the assay with 786-0 renal, 80.2%; in the assay on COLO 205 colon, 105%.

As for `COc1ccc(-n2nc(C)c3c(Nc4ccc(NC(=O)Nc5cccc(C(F)(F)F)c5)cc4)ncnc32)cc1`, the growth in the assay with NCI-H23 lung is 9.95% (active); in the assay on NCI-H226 lung, 34.1%; in the assay with NCI-H322M lung it was 5.43% (active); in the assay on HOP-62 NSCLC it was -37.9% (active); in the assay on NCI-H460 lung, 1.6% (active); in the assay with HOP-92 NSCLC it was -26.4% (active). Also, the growth in the assay on NCI-H522 lung is 4.21% (active); in the assay on A549/ATCC NSCLC, -19.2% (active); in the assay on 786-0 renal, -47.4% (active); in the assay with COLO 205 colon it was -39.2% (active).

For `CC(=O)c1nc2ccccc2n1CC(=O)c1cccc(Cl)c1`, the growth in the assay with NCI-H23 lung was 36.6%; with NCI-H226 lung, 105%; in the assay with NCI-H322M lung, 48.2%; in the assay with HOP-62 NSCLC it was 55.8%; in the assay on NCI-H460 lung it was 4.22% (active); in the assay on HOP-92 NSCLC it was 75.6%. The growth was -16% (active) with NCI-H522 lung, 15.2% with A549/ATCC NSCLC, 35.8% in the assay with 786-0 renal and 117% with COLO 205 colon.

`NC(=NCCCC1(c2ccccc2)CCCC1)Nc1ccc(Cl)cc1`: the growth was 44% in the assay with NCI-H23 lung; 96.5% in the assay on NCI-H226 lung; 36.2% with NCI-H322M lung; 69.6% with HOP-62 NSCLC; -32.8% (active) with NCI-H460 lung; 9.43% (active) with HOP-92 NSCLC. Also, the growth in the assay on NCI-H522 lung was 56.9%; with A549/ATCC NSCLC it was 63.1%; in the assay on 786-0 renal, 65.5%; in the assay on COLO 205 colon it was -72.5% (active).

Consider `NC(=O)c1cc(Br)ccc1NC(=O)/C=C/c1ccccc1`, for which the growth in the assay on NCI-H23 lung is 62%; in the assay on NCI-H226 lung, 66.9%; in the assay with NCI-H322M lung, 76.1%; in the assay on HOP-62 NSCLC, 99%; in the assay with NCI-H460 lung, 17.1%; in the assay on HOP-92 NSCLC, 57%. The growth in the assay with NCI-H522 lung is -24.9% (active); in the assay on A549/ATCC NSCLC, 33.2%; with 786-0 renal, 65.7%; in the assay with COLO 205 colon, -4.22% (active).

`CC(C)n1c(/C=C/[C@@H](O)C[C@@H](O)CC(=O)O)c(-c2ccc(F)cc2)c2ccccc21`: the growth is 38.4% with NCI-H23 lung; 64.1% with NCI-H226 lung; 43.7% with NCI-H322M lung; 73.4% with HOP-62 NSCLC; 32.5% in the assay on NCI-H460 lung; -29.1% (active) with HOP-92 NSCLC. Besides, the growth was 0.551% (active) in the assay with NCI-H522 lung, 61.3% with A549/ATCC NSCLC, 64% in the assay with 786-0 renal and 75.4% in the assay with COLO 205 colon.

For the molecule `O=C1C=CC(=O)N1c1ccc2c(c1)Cc1cc(F)ccc1-2`, the growth in the assay on NCI-H23 lung is 101%; in the assay with NCI-H226 lung, 99.3%; with NCI-H322M lung it was 93%; in the assay with HOP-62 NSCLC, 93.8%; with NCI-H460 lung, 111%; in the assay with HOP-92 NSCLC it was 83.4%. Also, the growth in the assay with NCI-H522 lung is 91.1%; in the assay with A549/ATCC NSCLC it was 97.9%; in the assay on 786-0 renal, 112%; with COLO 205 colon it was 94%.

With `COc1ccc(-c2cc(NC(=O)Nc3ccc4ncsc4c3)no2)cc1`, the growth with NCI-H23 lung was 100%; with NCI-H226 lung it was 101%; in the assay with NCI-H322M lung, 107%; in the assay on HOP-62 NSCLC, 111%; with NCI-H460 lung it was 99.9%; with HOP-92 NSCLC, 105%. Moreover, the growth in the assay on NCI-H522 lung was 88.3%; in the assay with A549/ATCC NSCLC it was 103%; in the assay on 786-0 renal, 99.1%; in the assay on COLO 205 colon it was 125%.

Source of the values: PubChem BioAssay (NCI).
